Broadly, the inhibition is the relative decrease from the control value, in per cent.

The first experiment deals with T1, Phosphorylase b kinase gamma catalytic chain, liver/testis isoform (Homo sapiens) (UniProt P15735).
T1 sequence (whole entry): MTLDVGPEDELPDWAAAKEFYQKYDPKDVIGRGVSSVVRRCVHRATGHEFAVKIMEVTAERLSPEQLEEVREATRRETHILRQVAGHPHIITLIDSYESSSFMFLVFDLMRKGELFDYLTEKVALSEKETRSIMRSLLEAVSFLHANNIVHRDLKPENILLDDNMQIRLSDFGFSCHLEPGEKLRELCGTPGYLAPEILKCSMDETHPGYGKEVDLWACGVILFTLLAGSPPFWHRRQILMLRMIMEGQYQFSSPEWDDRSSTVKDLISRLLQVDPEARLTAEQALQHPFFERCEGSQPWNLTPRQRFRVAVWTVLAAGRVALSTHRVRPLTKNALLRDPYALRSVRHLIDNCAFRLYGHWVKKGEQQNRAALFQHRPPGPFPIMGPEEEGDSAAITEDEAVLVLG
As to conditions: at 1 µM.
Take `CCS(=O)(=O)c1ccc(OC)c(Nc2ncc(-c3cccc(-c4ccccc4F)c3)o2)c1`: the inhibition was -0.67%.

For `C/C(Nc1ccc(S(N)(=O)=O)cc1)=C1/C(=O)Nc2ccccc21`, the inhibition worked out at 19.6%.

Take `CN(C)CCOc1ccc(-c2cc(-c3ccc4c(c3)CCC4=NO)c(-c3ccncc3)o2)cc1`: the inhibition is -1.19%.

With `CCc1cccc(CC)c1/C=C/c1cncc(C(=O)NC)c1`, the inhibition was determined as 0.53%.

With `COc1ccc2cc(-c3c(-c4ccncc4)nc(-c4ccc(S(C)(=O)=O)cc4C)n3C)ccc2c1`, the inhibition stood at 5.26%.

Regarding `CCS(=O)(=O)c1ccc(OC)c(Nc2ncc(-c3ccccc3Cl)o2)c1`, the inhibition worked out at 0.7%.

With `COc1cc2ncn(-c3cc(OCCc4ccccc4)c(C(N)=O)s3)c2cc1OC`, the inhibition was found to be 0.33%.

Consider `CN1CCN(CCCNc2nc3ccc(Oc4ccc(NC(=O)Nc5cc(C(F)(F)F)ccc5F)cc4)cc3[nH]2)CC1`, for which the inhibition is -0.8%.

Regarding `Cc1ccc(NC(=O)c2ccoc2)cc1-c1ccc(C(=O)NCC2CC2)cc1`, the inhibition worked out at 3.24%.

Consider `COc1ccc2cc(-c3c(-c4ccncc4)nc(-c4ccc([S+](C)[O-])cc4C)n3C)ccc2c1` (stereo not drawn), for which the inhibition was -1.4%.

On to `O=C(NCC1CC1)c1ccc(-c2cccc(C(=O)NC3CC3)c2)cc1`, for which the inhibition was -1.04%.

As to `O=C(Nc1n[nH]c2cc(-c3cc(F)ccc3F)ccc12)C1CC1`, the inhibition is 1.94%.

For `COc1cc(N2CCN(C(C)C)CC2)ccc1Nc1nc(Nc2ccc(F)cc2C(=O)NC[C@@H](O)CO)c2cc[nH]c2n1`, the inhibition came out at 21.1%.

As to `NC(=O)c1cc(-c2ccncc2)cc(-c2ccccc2)c1N`, the inhibition is 5.48%.

As to `Fc1ccc(-c2ncn(C3CCNCC3)c2-c2ccnc(Oc3ccc4c(c3)OCO4)n2)cc1`, the inhibition was found to be 5.8%.

For `FC(F)(F)c1cccc(Nc2nccc(-c3cnn4nc(-c5ccccc5)ccc34)n2)c1`, the inhibition worked out at 2.77%.

`COc1cc2ncn(-c3cc(OCc4ccccc4C(F)(F)F)c(C(C)=O)s3)c2cc1OC`: the inhibition turned out to be 4.18%.

With `Fc1ccc(-c2ncn(CCCN3CCOCC3)c2-c2ccncc2)cc1`, the inhibition is -2.63%.

On to `NS(=O)(=O)c1ccc(Nc2cc(-c3ccc(O)c(F)c3)n[nH]2)cc1`, for which the inhibition was -3.66%.

`CN(C)CCCNc1nccc(-c2c(-c3ccc(F)cc3)nn3cc(C(F)(F)F)ccc23)n1`: the inhibition turned out to be 0.17%.

Take `Fc1ccc(-c2c(-c3ccncc3)nc3n2CCS3)cc1`: the inhibition is 3.28%.

For the compound `O=C(Nc1n[nH]c2nc(-c3ccco3)ccc12)C1CC1`, the inhibition was -0.31%.

On to `C[C@@H](Oc1cc(-n2cnc3ccc(OCC4CCN(C)CC4)cc32)sc1C(N)=O)c1ccccc1Cl`, for which the inhibition came out at 9.94%.

As for `c1ccc(-c2n[nH]cc2-c2ccnc(-c3ccc(OCCN4CCOCC4)cc3)c2)nc1`, the inhibition is -3.23%.

Take `O=C1Nc2ccccc2/C1=C/Nc1ccc(-n2cncn2)cc1`: the inhibition amounted to 18.7%.

For the compound `c1ccc(Oc2ccc(Nc3ncc(-c4ccccc4)o3)cc2)cc1`, the inhibition amounted to 0.32%.

As for `CCN(CC)Cc1ccc(Nc2nccc(-c3cnn4ncccc34)n2)cc1`, the inhibition came to 15.3%.

Turning to `Cc1ccc(C(=O)NC(C)C)cc1-c1ccc(C(=O)NCC2CC2)cc1`, the inhibition was -6.57%.

Turning to `COc1cc2ncn(-c3cc(OCc4cccs4)c(C(N)=O)s3)c2cc1OC`, the inhibition was 10.1%.

Regarding `O=C(Nc1ccc(Oc2ccc3[nH]c(NC(=O)c4ccccc4)nc3c2)cc1)Nc1cc(C(F)(F)F)ccc1F`, the inhibition is 4.6%.

In the case of `COc1ccc(-c2ccc3c(NC(=O)C4CC4)n[nH]c3n2)cc1`, the inhibition was 5.44%.

For the compound `COc1cc(Nc2ncc3c(C)nc(-c4cccc(C(F)(F)F)c4)n3n2)cc(OC)c1OC`, the inhibition turned out to be 6.94%.

As for `Fc1ccc(-c2ncn(C3CCNCC3)c2-c2ccnc(Oc3ccc(F)c(F)c3)n2)cc1`, the inhibition was 4.7%.

Turning to `NS(=O)(=O)c1ccc(N/N=C2\C(=O)Nc3ccc(C(=O)NCCCn4ccnc4)cc32)cc1`, the inhibition was 10%.

The target of another experiment is Serine/threonine-protein kinase pim-1 (Homo sapiens) (UniProt P11309). As to conditions: at 0.1 µM.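 Further: reported value is the mean inhibition of PIM1.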
Serine/threonine-protein kinase pim-1 (Homo sapiens), sequence (P11309 whole entry, looked up): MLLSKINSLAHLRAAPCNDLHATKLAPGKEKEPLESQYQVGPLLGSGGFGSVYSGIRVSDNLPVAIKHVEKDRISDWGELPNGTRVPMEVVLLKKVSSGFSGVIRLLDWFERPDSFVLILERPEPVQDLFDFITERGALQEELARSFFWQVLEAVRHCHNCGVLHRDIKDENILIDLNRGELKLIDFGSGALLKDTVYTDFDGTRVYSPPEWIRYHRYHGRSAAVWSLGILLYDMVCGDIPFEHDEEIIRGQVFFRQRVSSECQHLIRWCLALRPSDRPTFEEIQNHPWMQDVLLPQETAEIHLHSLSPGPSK
Take `CCS(=O)(=O)c1ccc(OC)c(Nc2ncc(-c3cccc(-c4ccccc4F)c3)o2)c1`: the inhibition is -0.29%.

`C/C(Nc1ccc(S(N)(=O)=O)cc1)=C1/C(=O)Nc2ccccc21`: the inhibition amounted to 0.43%.

Consider `CN(C)CCOc1ccc(-c2cc(-c3ccc4c(c3)CCC4=NO)c(-c3ccncc3)o2)cc1`, for which the inhibition came out at 0.55%.

For the compound `CCc1cccc(CC)c1/C=C/c1cncc(C(=O)NC)c1`, the inhibition is 1.04%.

Turning to `COc1ccc2cc(-c3c(-c4ccncc4)nc(-c4ccc(S(C)(=O)=O)cc4C)n3C)ccc2c1`, the inhibition turned out to be 2.41%.

As to `CCS(=O)(=O)c1ccc(OC)c(Nc2ncc(-c3ccccc3Cl)o2)c1`, the inhibition was -0.02%.

Turning to `COc1cc2ncn(-c3cc(OCCc4ccccc4)c(C(N)=O)s3)c2cc1OC`, the inhibition is -0.26%.

In the case of `CN1CCN(CCCNc2nc3ccc(Oc4ccc(NC(=O)Nc5cc(C(F)(F)F)ccc5F)cc4)cc3[nH]2)CC1`, the inhibition stood at 0.7%.

As for `Cc1ccc(NC(=O)c2ccoc2)cc1-c1ccc(C(=O)NCC2CC2)cc1`, the inhibition amounted to 0.53%.

As to `COc1ccc2cc(-c3c(-c4ccncc4)nc(-c4ccc([S+](C)[O-])cc4C)n3C)ccc2c1` (stereo not drawn), the inhibition is 0.66%.

Consider `O=C(NCC1CC1)c1ccc(-c2cccc(C(=O)NC3CC3)c2)cc1`, for which the inhibition worked out at 0.15%.

On to `O=C(Nc1n[nH]c2cc(-c3cc(F)ccc3F)ccc12)C1CC1`, for which the inhibition was -0.51%.

Take `COc1cc(N2CCN(C(C)C)CC2)ccc1Nc1nc(Nc2ccc(F)cc2C(=O)NC[C@@H](O)CO)c2cc[nH]c2n1`: the inhibition was -0.41%.

On to `NC(=O)c1cc(-c2ccncc2)cc(-c2ccccc2)c1N`, for which the inhibition stood at 1.39%.

Consider `Fc1ccc(-c2ncn(C3CCNCC3)c2-c2ccnc(Oc3ccc4c(c3)OCO4)n2)cc1`, for which the inhibition was determined as 0.83%.

As to `FC(F)(F)c1cccc(Nc2nccc(-c3cnn4nc(-c5ccccc5)ccc34)n2)c1`, the inhibition is 0.96%.

For the compound `COc1cc2ncn(-c3cc(OCc4ccccc4C(F)(F)F)c(C(C)=O)s3)c2cc1OC`, the inhibition is -0.09%.

Consider `Fc1ccc(-c2ncn(CCCN3CCOCC3)c2-c2ccncc2)cc1`, for which the inhibition is -0.06%.

As to `NS(=O)(=O)c1ccc(Nc2cc(-c3ccc(O)c(F)c3)n[nH]2)cc1`, the inhibition was -1.13%.

For the compound `CN(C)CCCNc1nccc(-c2c(-c3ccc(F)cc3)nn3cc(C(F)(F)F)ccc23)n1`, the inhibition stood at 0.62%.

With `Fc1ccc(-c2c(-c3ccncc3)nc3n2CCS3)cc1`, the inhibition was -0.78%.

Consider `O=C(Nc1n[nH]c2nc(-c3ccco3)ccc12)C1CC1`, for which the inhibition was 1.36%.

Take `C[C@@H](Oc1cc(-n2cnc3ccc(OCC4CCN(C)CC4)cc32)sc1C(N)=O)c1ccccc1Cl`: the inhibition was 18.5%.

Turning to `c1ccc(-c2n[nH]cc2-c2ccnc(-c3ccc(OCCN4CCOCC4)cc3)c2)nc1`, the inhibition is 1.29%.

`O=C1Nc2ccccc2/C1=C/Nc1ccc(-n2cncn2)cc1`: the inhibition was determined as 0.85%.

Turning to `c1ccc(Oc2ccc(Nc3ncc(-c4ccccc4)o3)cc2)cc1`, the inhibition is 0.45%.

`CCN(CC)Cc1ccc(Nc2nccc(-c3cnn4ncccc34)n2)cc1`: the inhibition was 2.49%.

In the case of `Cc1ccc(C(=O)NC(C)C)cc1-c1ccc(C(=O)NCC2CC2)cc1`, the inhibition worked out at 0.13%.

`COc1cc2ncn(-c3cc(OCc4cccs4)c(C(N)=O)s3)c2cc1OC`: the inhibition was determined as 0.81%.

For the compound `O=C(Nc1ccc(Oc2ccc3[nH]c(NC(=O)c4ccccc4)nc3c2)cc1)Nc1cc(C(F)(F)F)ccc1F`, the inhibition was 0.97%.

For the compound `COc1ccc(-c2ccc3c(NC(=O)C4CC4)n[nH]c3n2)cc1`, the inhibition was -0.29%.

With `COc1cc(Nc2ncc3c(C)nc(-c4cccc(C(F)(F)F)c4)n3n2)cc(OC)c1OC`, the inhibition came to 0.28%.

For `Fc1ccc(-c2ncn(C3CCNCC3)c2-c2ccnc(Oc3ccc(F)c(F)c3)n2)cc1`, the inhibition is -1.11%.

Take `NS(=O)(=O)c1ccc(N/N=C2\C(=O)Nc3ccc(C(=O)NCCCn4ccnc4)cc32)cc1`: the inhibition came out at 2.53%.

The values are drawn from ChEMBL document CHEMBL1961873, “Compounds: GSK PKIS; Assays: Nanosyn kinase panel” (2012).
